# Shown are actives, neighbours in structure and some others; about 11% of the full set was active somewhere.
# BAZ2B block: inhibitors of human BAZ2B bromodomain | AlphaScreen BAZ2B-H3K14Ac peptide displacement | hit rate 4.4% among 360,000 | Potency, µM (series often up to 114 µM), for inactives: at the top dose activity change, negative = inhibition, actives largely listed as inhibitors | Q9UIF8; note: potency is the fitted concentration of half-maximal effect; % is set by controls: 0 for no effect and ±100 for the full control effect; nearly all actives have a fitted effect of over 60% in size
#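 BAZ2B 50 nM plus b-H3(5-23)K14Ac 50 nM, PBS pH 7.4/0.01% Tween-20, 30 min RT; compound added (max 110 uM), 30 min RT; streptavidin donor/Ni-chelate acceptor beads 10 ug/mL final, 20 min dark; AlphaScreen read.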
# HP1b chromo inh: blocks HP1-beta chromodomain binding to methylated histone tails; AlphaScreen HP1-beta / biotin-H3K9me3 peptide binding; Potency, µM (series often up to 114 µM), for the others: top-dose activity change, negative = inhibition, hits mostly inhibitors; hit rate 0.56% among 390,000; AID 540317; note: potency is the fitted concentration of half-maximal effect; nearly all actives have a fitted effect of over 70% in size
# Target sequence (P83916 whole entry, looked up): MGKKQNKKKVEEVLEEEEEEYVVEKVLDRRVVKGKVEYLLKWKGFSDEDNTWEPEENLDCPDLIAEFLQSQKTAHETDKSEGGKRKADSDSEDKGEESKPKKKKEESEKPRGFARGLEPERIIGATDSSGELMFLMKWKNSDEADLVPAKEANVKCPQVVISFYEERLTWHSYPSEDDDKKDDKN
#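 HP1-beta protein (50 nM final) preincubated 30 min at room temperature with biotinylated H3(1-18)K9me3 peptide (50 nM) in PBS pH 7.4, 0.01% Tween-20, then compound added for 30 min. AlphaScreen streptavidin donor/nickel chelate acceptor beads (10 ug/mL final), 30 min dark, luminescence read.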
# PI5P4Ka inh: blocks human PI5P4K alpha kinase activity | P48426 | PI5P4Kalpha enzyme, ADP-Glo luminescence, 60 min; stronger effect = lower value | max response, % | hit rate 1.2% among 330,000 | AID 652105; active = max response of -50% or lower; inconclusive = between -30% and -50%; inactive = -30% or higher; note: value at the top dose of about 77 µM; % is set by controls: 0 for no effect and ±100 for the full control effect
# Target sequence (P48426 whole entry, looked up): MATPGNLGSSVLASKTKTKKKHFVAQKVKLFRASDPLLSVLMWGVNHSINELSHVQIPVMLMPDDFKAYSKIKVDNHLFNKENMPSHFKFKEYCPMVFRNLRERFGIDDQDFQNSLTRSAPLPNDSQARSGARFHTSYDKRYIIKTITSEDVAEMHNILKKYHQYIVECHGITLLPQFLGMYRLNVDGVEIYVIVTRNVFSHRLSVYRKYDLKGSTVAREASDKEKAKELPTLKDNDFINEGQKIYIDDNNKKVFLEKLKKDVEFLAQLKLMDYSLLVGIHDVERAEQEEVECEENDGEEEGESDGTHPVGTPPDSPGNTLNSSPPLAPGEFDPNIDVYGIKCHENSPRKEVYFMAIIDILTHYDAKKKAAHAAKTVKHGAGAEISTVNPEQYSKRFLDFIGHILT
#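 Luminescence from ADP-Glo served as readout of PI5P4Kalpha activity in a qHTS format. Reaction: enzyme, substrate, compound, ATP at 5 microM final, 60 min at RT.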
# G9a block: G9a (human) methyltransferase inhibition. G9a H3K9 monomethylation, AlphaScreen, 2 h. Potency, µM (top dose mostly 102 µM), for the others: at the top dose activity, negative = inhibition, hits mostly inhibitors. hit rate 8.8% among 350,000; note: potency is the fitted concentration of half-maximal effect; % is set by controls: 0 for no effect and ±100 for the full control effect; nearly all actives have a fitted effect of over 75% in size
#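 AlphaScreen read-out: biotin-H3K9 peptide (500 nM) methylation by 20 nM enzyme with 20 uM SAM, 2 h at room temperature after 15 min compound preincubation; anti-monomethyl H3K9 antibody plus donor/acceptor beads, 10 min dark.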
# JMJD2A Tudor: inhibitors of human JMJD2A Tudor domain. O75164. AlphaScreen JMJD2A-Tudor / H3K4me3 peptide binding. Potency, µM (highest dose often 114 µM), without a hit: top-dose activity change, negative = inhibition, usual class: inhibitors. hit rate 4.4% among 390,000; note: potency is the fitted concentration of half-maximal effect; % is set by controls: 0 for no effect and ±100 for the full control effect; nearly all actives have a fitted effect of over 50% in size
# L3MBTL1 inh: blocks human L3MBTL1; AlphaScreen L3MBTL1–H3K9me1 peptide binding; Potency, µM (top dose mostly 57.1 µM), for the others: top-dose activity, negative = inhibition, usual class: inhibitors; hit rate 0.66% among 230,000; AID 485360; note: potency is the fitted concentration of half-maximal effect; % is set by controls: 0 for no effect and ±100 for the full control effect; nearly all actives have a fitted effect of over 60% in size
#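 Displacement of a biotinylated histone H3(1-15) peptide monomethylated at Lys9 (75 nM) from L3MBTL1 (50 nM) was measured by AlphaScreen after a 30 min room-temperature compound incubation; cefsulodin titration served as intraplate control.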
# An asterisk follows results filed as active; ? = inconclusive; nt = no result shown; [ ] = remark or other dose. Unless noted, calls come from the whole dose curve; as a rule, active = well fitted inhibition curve with a large enough effect; inconclusive = small, poorly fitted or top-dose-only effect; inactive = no such curve, though single readings can be large or run the other way.
SMILES,BAZ2B block,HP1b chromo inh,PI5P4Ka inh,G9a block,JMJD2A Tudor,L3MBTL1 inh
CCOc1ccc(NC2=C(Cl)C(=O)N(C3CCCCC3)C2=O)cc1,-23%,-12%,8,?,?,-2%
CC(Oc1ccc(Cl)cc1Cl)C(=O)Nc1ccc(O)cc1 (stereo not given),50µM*,23%,14,25µM*,-5%[11.4 µM],-18%
Cc1cccc(NC2=NC3(CCCCC3)N=C(N)N2)c1,nt,14%,-6,nt,-10%,nt
COc1ccc(-c2nn3c(=O)cc(CN4CCN(C(=O)Nc5ccc(C)c(Cl)c5)CC4)nc3s2)cc1,7%,23%[57 µM],nt,0%[59 µM],-2%,nt
OC(CNC1CCCc2ccccc21)COc1ccc2ccccc2c1 (stereo not given),?,?,2,10µM*,-100%,-1%
N#Cc1ccc2c(c1)C[C@]1(c3ccsc3)OC3=C(C(=O)OC4(CCCCC4)C3)C2O1,-13%[22.9 µM],nt,nt,nt,nt,nt
CCN(CC)c1ccc(/C=C/c2cccc[n+]2C)c(OC)c1,50µM*,-18%,?,35µM*,18µM*,-13%
COc1c(N2CCN(C(=S)NCc3ccccc3)C(C)C2)c(F)cc2c(=O)c(C(=O)O)cn(C3CC3)c12 (stereo not given),79µM*,-31%,-14,20%,56µM*,-29%
CC(Sc1nnc(-c2ccc(Cl)cc2Cl)n1Cc1ccccc1)C(=O)Nc1nccs1 (stereo not given),-7%,?,-2,-38%[59 µM],79µM*,-1%
O=C(CNC(=O)c1ccccc1)N=Nc1c(O)[nH]c2ccc(Br)cc12,-36%,109%,3,-39%,-6%,nt
Cc1cc(C)c(S(=O)(=O)ON2C(=O)c3ccccc3C2=O)cc1C,?,?,-12,nt,56µM*,11%
O=C(CN1C(=O)S/C(=C\c2ccc(C(=O)O)cc2)C1=O)Nc1ccccc1,-2%,46%,-2,nt,-14%,4%
Cc1ccc2c(c1)N(C(=O)N1CCC(C(=O)Nc3cccc(F)c3)CC1)CCO2,-7%,22%,nt,-31%[59 µM],-21%,nt
COc1ccc(CCNC(=O)CCC(=O)Nc2ccc3nc(N4CCN(C)CC4)cc(C)c3c2)cc1OC,-20%,-21%[57 µM],3,-2%[59 µM],79µM*,nt
Cc1ccc(C2NC(c3ccc4c(c3)OCO4)=CC(c3cc(Br)ccc3O)N2)cc1 (stereo not given),nt,11%[57 µM],nt,nt,-22%[57.1 µM],nt
N#Cc1ncc(Cc2ccccc2)nc1C#N,?,13%,?,50µM*,-33%,-12%
COc1ccc(N/N=C(\C=N\O)C(=O)c2ccc(OC)cc2)cc1,40µM*,-8%,1,50µM*,?,nt
O=C(CN1CCN(Cc2ccccc2Cl)CC1)N/N=C/c1ccccn1,2%,27%,1,50µM*,-11%,14%
CCOCCCn1c(=S)[nH]c2cc(C(=O)NCC(OC)OC)ccc2c1=O,?,48%,6,25µM*,-18%,nt
C=CCn1c(C)cc(C(=O)CSc2nc3ccccc3c(=O)[nH]2)c1C,?,-24%,-28,50µM*,-9%[11.4 µM],-3%
COc1cc2[nH]c(=S)n(NC(=O)CC(C)C)c(=O)c2cc1OC,?,-2%,nt,4µM*,3.5µM*,nt
CC(Oc1ccc(Cl)cc1Cl)C(=O)Nc1cccc(O)c1 (stereo not given),-21%,43%,-5,?,-5%,2%
Cc1ccc(C(=O)Nc2ccc(C(=O)N/N=C/c3c[nH]c4ccccc34)cc2)cc1,-12%,29%,-23,12%,-11%,-6%
COc1ccccc1NC(=O)c1ccc(N)cc1,-30%,31%,nt,?,-17%,-1%
O=C(Cn1sc2ccccc2c1=O)Nc1ccc(Br)cc1,nt,nt,-83*,nt,nt,nt
SMILES,BAZ2B block,HP1b chromo inh,PI5P4Ka inh,G9a block,JMJD2A Tudor,L3MBTL1 inh
COc1ccc(-c2nnc(SCC(=O)Nc3ccc(C)c(C)c3)s2)cc1,4%,20%[57 µM],nt,15%[59 µM],-11%,nt
CC(C)c1ccc(N(C(=O)c2snc(C(N)=O)c2N)C(C(=O)NCC2CCCO2)c2ccc(N(C)C)cc2)cc1 (stereo not given),22µM*,?,3,13µM*,18µM*,nt
N#Cc1ccc(C(=O)NCC(c2ccco2)N2CCCC2)cc1 (stereo not given),6%,38%,-3,?,19%[11.4 µM],-10%
COc1ccc(N2CCN(C(c3cccs3)C(C)NS(C)(=O)=O)CC2)cc1 (stereo not given),nt,10%,-10,56µM*,-28%,nt
CC(/C=N/NC(=O)c1nnn(-c2nonc2N)c1CN1CCCCC1)=C\c1ccccc1,-17%,27%,7,nt,-15%,nt
CC(C)(C)c1ccc(-c2nnc(-c3ccccc3NC(=O)c3cccc(C(F)(F)F)c3)o2)cc1,-8%,37%,nt,9%[59 µM],-1%,nt
CCCCCc1cc(=O)oc2c(C(CCN3CCCC(C)C3)c3ccc4c(c3)OCO4)c(OC)cc(OC)c12 (stereo not given),32µM*,-7%,-5,?,?,nt
CN(C)c1ccc(/C=C2/C=C(c3ccc4c(c3)CCCC4)OC2=O)cc1,?,?,6,-17%[59 µM],2.5µM*,nt
CCOC(=O)C(NC(C)=O)(Nc1ccc(F)cc1)C(F)(F)F (stereo not given),4%,27%,2,4%,-23%,-1%
COc1ccc(Cn2ccc3nc(C)c(C(=O)N4CCN(c5cccc(OC)c5)CC4)cc3c2=O)cc1,-33%,0%,nt,11%[59 µM],?,nt
Cc1ccc(-c2n[nH]c(=S)n2/N=C/C=C\c2ccccc2[N+](=O)[O-])cc1,?,-7%,-11,?,?,nt
O=S(=O)(Cc1ccccc1)Nc1ccc(Br)cn1,-14%,63%,0,71µM*,-3%,4%
CC(C)CCn1c(SCc2ccc(Cl)cc2)nc2c1c(=O)[nH]c(=O)n2C,-26%,-32%,nt,14µM*,-21%,-2%
O=S(=O)(c1ccc2c(c1)OCCO2)N1CCN(c2nc(-c3ccccc3)nc3ccccc23)CC1,nt,19%,nt,nt,-10%,nt
O=C(Nc1ccc([N+](=O)[O-])cc1Cl)c1cc(Br)ccc1O,nt,4%,nt,nt,?,nt
N#Cc1cc2cc3c(cc2nc1SCC(=O)OC1CCCCC1)OCO3,45%,44%,-3,20%[59 µM],19%,6%
Cc1ccccc1CNCCSc1nnnn1C,-16%,26%,nt,6%[59 µM],-8%,nt
O=C(CC(c1cccs1)N1Cc2ccccc2C1=O)Nc1ccc(F)cc1 (stereo not given),-4%,31%,nt,-2%[59 µM],-4%,nt
Cn1c(=O)oc2cc(S(=O)(=O)NC(Cc3ccccc3)C(=O)NCc3ccccc3Cl)ccc21 (stereo not given),1%[57.1 µM],42%,nt,4%[59 µM],6%,nt
Cc1cc2oc(=O)cc(CSc3nnc(-c4cccs4)o3)c2cc1C(C)C,-8%,-7%,8,35µM*,89µM*,-12%
Cc1[nH]c(=S)c(C#N)c(C)c1C(=O)Nc1ccccc1,-4%,?,-14,1.3µM*,8.9µM*,nt
CCCCn1c(-c2c(Cl)c(C)nn2C)n[nH]c1=S,-22%,-15%,-5,8.9µM*,13µM*,nt
CC[C@@]1(c2ccccc2OC)C(=O)N(C(=O)OC)N1C(=O)OC,-1%,37%,-7,nt,-17%,10%

# Assay outcomes deposited in PubChem BioAssay by National Center for Advancing Translational Sciences (NCATS).
